For 29 compounds, Potency and outcome results are on record in PubChem BioAssay (NCATS).

Molecules are shown by their SMILES. Inconclusive results are not listed. Where a call stands in place of a potency, no number is given. The source made the active and inactive calls. Calls follow the shape of the dose curve; as a rule, active = well fitted inhibition curve with a large enough effect; inconclusive = small, poorly fitted or top-dose-only effect; inactive = flat fitted curve, though single readings scatter.

The assay deals with HEK293T. Nature of the assay: qHTS assay to identify novel small-molecules to repurpose for Merkel cell carcinoma treatment (AID 1296009). Also: nearly all actives have a fitted effect of over 60% in size. The settings on record: MCC and control cell lines, CellTiter-Glo viability, 72 h; series mostly up to 44.8 µM. The procedure, abridged: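 Cells were incubated with compound for 72 hr at 37 degree celsius before CellTiter-Glo addition. Luminescence was normalized with no-cell wells as full cytotoxicity and DMSO as baseline.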
For orientation: qHTS replaces the single test concentration by a dilution series.
Take `C=CC1(C)C=C2C(O)CC3C(C)(C(=O)O)CCCC3(C)C2CC1` (centres undefined): the Potency entry is “inactive”. Still for that read-out and setting: under `CC1CC(O)C2(C)C(C(=O)O)=CCCC2C1(C)CCc1ccoc1` (centres undefined) stands “inactive”; under `COCCCNCC1COc2ccccc2O1` (centres undefined), “inactive”.

As for `CC(=O)O[C@@H]1C[C@@]23C[C@@]24CC[C@H](OC2OC[C@@H](O)[C@H](O)[C@H]2O)C(C)(C)[C@@H]4CC[C@H]3[C@]2(C)CC3OC4(C[C@@H](C)C3[C@@]12C)OCC1(C)OC14` (some centres undefined), the Potency entry was “inactive”. Same read-out and setting: with `C[C@@H]1C(=O)O[C@H]2CC34[C@H]5C[C@@H](C(C)(C)C)C36[C@@H](OC(=O)[C@@H]6O)OC4(C(=O)O5)[C@]21O` (some centres undefined) the entry was “inactive”; with `CC1(C)C(O)CCC2(C)C1C(O)C=C1COC(=O)C12O` (centres undefined), “inactive”; with `CCCCNC(=O)[C@@H]1Cc2ccccc2N1C(=O)[C@@H](N)CC`, “inactive”. Still for that read-out and setting: with `NCCCC[C@H](NC(=O)[C@@H]1Cc2ccccc2CN1C(=O)CCC(=O)c1ccccc1)C(=O)NCC(c1ccccc1)c1ccccc1` the entry was “inactive”; with `CC1CCC2(C(=O)OC3OC(CO)C(O)C(O)C3O)CCC3(C(=O)O)C(=CCC4C5(C)CCC(OC6OC(C)C(O)C(O)C6O)C(C)(C)C5CCC43C)C2C1C` (centres undefined), “inactive”. Same read-out and setting: under `CC(=O)N1CCN(NC(=O)c2ccc(F)cc2)CC1` stands “inactive”; under `COc1cc(C2Oc3c(OC)cc(/C=C/C(=O)OC[C@H]4O[C@@H](OC(C)(C)C(=O)O)[C@H](O)[C@@H](O)[C@@H]4O)cc3C2CO)ccc1O` (some centres undefined), “inactive”.

Take `CC1=C2C(=O)C=C(CO)[C@@H]2[C@H]2OC(=O)[C@H](C)[C@@H]2[C@@H](O)C1`: the Potency entry is “inactive”. For `C[C@@H]1O[C@@H](O[C@H]2[C@H](O)[C@@H](C(=O)O)O[C@@H](O[C@H]3CC[C@@]4(C)C(CC[C@]5(C)C4CC=C4C6CC(C)(C)CC[C@]6(C(=O)O)CC[C@]45C)C3(C)C)[C@@H]2O[C@@H]2O[C@H](CO)[C@@H](O)[C@H](O)[C@H]2O)[C@H](O)[C@H](O)[C@H]1O` (some centres undefined), the outcome was “inactive [at 9.27 µM]”. Regarding `C(#Cc1cccc(CN2CCOCC2)c1)CCN1CCCCC1`, the Potency result was “inactive”.

As to `C[C@@H]1C(=O)O[C@H]2[C@H]1CC[C@@]1(C)C(=O)C=C[C@](C)(O)[C@H]21`, the Potency result was “inactive”. Same read-out and setting: under `CC(C)C(=O)O[C@@H]1[C@@H](O)[C@@H](O[C@H]2O[C@H](CO)[C@@H](O)[C@H](O)[C@H]2O)O[C@H](CO)[C@H]1O` stands “inactive”.

As to `O=C(NCC(=O)N1CC[C@H](NC2CCC(O)(c3ccc(-c4ncccn4)cn3)CC2)C1)c1cccc(C(F)(F)F)c1` (some centres undefined), the Potency result is “inactive”. Still for that read-out and setting: under `CCCCS(=O)(=O)Nc1ncnc(OCCOc2ncc(Br)cn2)c1-c1ccc(Br)cc1` stands “inactive”; under `COc1cc([C@H]2OC[C@]3(OC(C)=O)[C@@H](c4ccc(O[C@@H]5O[C@H](CO)[C@@H](O)[C@H](O)[C@H]5O)c(OC)c4)OC[C@H]23)ccc1O`, “inactive”; under `O=C1NC(=Nc2ccccc2F)S/C1=C\c1ccc(C(=O)O)cc1`, “inactive”. Take `C=C(C)[C@H]1C[C@@H](O)C(=C)CC[C@@H](O)C(=C)[C@@H](O)C1`: the Potency entry was “inactive”.

On to `CC(=O)OC[C@]12[C@H](OC(C)=O)C(=O)[C@@H]3[C@@H](OC(C)=O)[C@@]14O[C@@]3(C)COC(=O)c1cccnc1[C@@H](C)[C@H](C)C(=O)O[C@@H]([C@H](OC(C)=O)[C@@H]2OC(C)=O)[C@]4(C)O`, for which the Potency result is “inactive”. On the same count and under the same terms, under `CCOC(=O)[C@H]1O[C@@H]1C(=O)N[C@@H](CC(C)C)C(=O)NCCC(C)C` stands “inactive”; under `C=C1C[C@]23C[C@H]1CC[C@H]2[C@]1(C)CCC[C@@]2(CO)C(=O)O[C@H]([C@H]21)[C@@H]3O`, “inactive”.

For the compound `COc1ccc(/C=C/C(=O)O[C@@H]2[C@@H](OC(C)=O)[C@@H](OC(C)=O)[C@H](O[C@H]3[C@@H]4C=CO[C@@H](O[C@@H]5O[C@H](CO)[C@@H](O)[C@H](O)[C@H]5O)[C@@H]4[C@@]4(CO)O[C@@H]34)O[C@H]2C)cc1O`, the Potency entry was “inactive”. With `O=C(O[C@@H]1O[C@H](CO)[C@@H](O)[C@H](O)[C@H]1O)c1c(O)cc(O)cc1/C=C/c1ccccc1`, the Potency result is “inactive”. For the compound `COC(=O)C1=COC(O[C@@H]2O[C@H](CO)[C@@H](O)[C@H](O)[C@H]2O)/C(=C\COC(=O)c2ccc(OC3OC(CO)C(O)C(O)C3O)c(OC)c2)C1CC(=O)OCCc1ccc(O)cc1` (some centres undefined), the outcome was “inactive [at 9.27 µM]”. With `CC(C)=CCC/C(C)=C/CC/C(C)=C/CC[C@]1(C)CCc2cc(O)cc(C)c2O1`, the Potency entry was “inactive”. For `C=C1CCC2C(C)(C)C(O)CCC2(C)C1CCC(C)CCOC(=O)CCC(=O)O` (centres undefined), the Potency result was “inactive”.
